Results filed as inconclusive are left out. Active and inactive are the calls of the source. Unless noted, calls come from the whole dose curve.
Molecular target: Tumor susceptibility gene 101 protein (Homo sapiens) (UniProt Q99816)
Experiment: qHTS Validation Assay for Iinhibitors of HIV-1 Budding by Blocking the Interaction of PTAP/TSG101 (AID 485342); note: 0% is about no effect
Conditions: TSG101-PTAP binding, fluorescence polarization, 4-point titration; series mostly up to 115 µM; fluorescence change: at the top concentration
In short: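 FP read-out: FITC-PTAP peptide, 50 nM final, binding Tsg101 binding domain, 10 uM final; 20 min r.t.; 10 mM HEPES pH 7.5, 0.15 M NaCl, 0.01% Tween 20, 3 mM EDTA, 0.1 mM TCEP.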

Chain of Tumor susceptibility gene 101 protein (Homo sapiens) (Q99816 whole entry, looked up): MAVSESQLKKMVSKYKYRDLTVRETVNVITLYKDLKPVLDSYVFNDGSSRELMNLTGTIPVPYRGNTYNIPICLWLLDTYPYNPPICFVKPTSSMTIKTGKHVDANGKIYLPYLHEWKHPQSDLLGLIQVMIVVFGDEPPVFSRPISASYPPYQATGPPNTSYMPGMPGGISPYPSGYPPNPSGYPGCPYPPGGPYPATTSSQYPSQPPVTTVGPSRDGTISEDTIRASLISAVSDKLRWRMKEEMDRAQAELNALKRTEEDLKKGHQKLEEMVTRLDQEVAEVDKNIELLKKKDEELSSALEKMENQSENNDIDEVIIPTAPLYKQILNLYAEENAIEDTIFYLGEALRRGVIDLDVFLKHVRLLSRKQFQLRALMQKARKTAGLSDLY

Row | SMILES | fluorescence change
1 | C=CCN1C[C@@H](C)N([C@H](c2ccc(C(=O)N(CC)CC)cc2)c2cccc(OC)c2)C[C@@H]1C | -1.5% (inactive)
2 | N#CCCN | 6.24% (inactive)
3 | N#C/C(=C/c1ccc(O)c(O)c1)C(N)=S | 3.12% (inactive)
4 | N=C(N)c1ccc(CS(=O)(=O)F)cc1 | 1.81% (inactive)
5 | CCCN1CCc2cccc3c2[C@H]1Cc1ccc(O)c(O)c1-3 | -4.08% (inactive)
6 | COc1ccc2c(c1)c(CCN1CCOCC1)c(C)n2C(=O)c1cccc(Cl)c1Cl | -21.7% (inactive)
7 | CC(=O)c1c(O)c(C)c(O)c(Cc2c(O)c3c(c(C(=O)/C=C/c4ccccc4)c2O)OC(C)(C)C=C3)c1O | -6.17% (inactive)
8 | CC(N)c1cccc(Cl)c1Cl (centres undefined) | 2.4% (inactive)
9 | C=CCN1CCc2cccc3c2[C@H]1Cc1ccc(O)c(O)c1-3 | -9.72% (inactive)
10 | CCN1C[C@@]2(COC)C3[C@@H](OC)C4[C@@H]1C3([C@@H]1C[C@]3(O)[C@H](OC(=O)c5ccccc5)[C@@H]1[C@]4(OC(C)=O)[C@@H](O)[C@@H]3OC)[C@H](OC)C[C@H]2O | 5.84% (inactive)
11 | C[N+]1(C)CCc2cc3c(cc2[C@H]1[C@@H]1OC(=O)c2c1ccc1c2OCO1)OCO3 | 4.5% (inactive)
12 | CCCn1c(=O)c2[nH]c(C3CCCC3)nc2n(CCCOC(=O)c2ccc(S(=O)(=O)F)cc2)c1=O | 3.49% (inactive)
13 | COc1ccc2c(c1O)-c1cccc3c1[C@@H](C2)N(C)CC3 | 3.37% (inactive)
14 | C=CCN1CC[C@]23c4c5ccc(O)c4O[C@@H]2/C(=N/N=C2\CC[C@@]4(O)C6Cc7ccc(O)c8c7[C@@]4(CCN6CC=C)[C@@H]2O8)CC[C@@]3(O)C1C5 | 7.84% (inactive)
15 | COc1ccc2c(c1)/C(=C/c1cnc[nH]1)C(=O)N2 | 3.81% (inactive)
16 | CCCC[N+]1(C)C2CC(OC(=O)[C@H](CO)c3ccccc3)CC1C1OC12 (some centres undefined) | 3.37% (inactive)
17 | CC(=O)OCC1=C(C(=O)O)N2C(=O)[C@@H](NC(=O)CCC[C@@H](N)C(=O)O)[C@H]2SC1 | -0.334% (inactive)
18 | C[N+]1(C)C2CCC1CC(OC(=O)c1c[nH]c3ccccc13)C2 (centres undefined) | -0.202% (inactive)
19 | CCCN1CCc2cc(O)cc3c2[C@H]1Cc1ccc(O)c(O)c1-3 | 0.747% (inactive)
20 | NC(N)=Nc1ccc2[nH]c3c(c2c1)C[C@@]1(O)[C@H]2Cc4ccc(O)c5c4[C@@]1(CCN2CC1CC1)[C@H]3O5 | 2.57% (inactive)
21 | Cc1cc([C@@H]2CCCN2C)on1 | -1.33% (inactive)
22 | NC(Cc1cc(O)c(O)cc1O)C(=O)O (centres undefined) | 1.02% (inactive)
23 | Ic1ccccc1CNC1C2CCN(CC2)C1C(c1ccccc1)c1ccccc1 (centres undefined) | -5.79% (inactive)
24 | CC(C)(O)[C@@H]1C2OC(=O)[C@@H]1[C@]1(O)C[C@H]3O[C@]34C(=O)O[C@H]2[C@]14C (tested in a mixture with another compound) | -1.3% (inactive)
25 | CC(C)[C@@]1(NC(=O)[C@@H]2C[C@@H]3c4cccc5[nH]cc(c45)C[C@H]3N(C)C2)O[C@@]2(O)[C@@H]3CCCN3C(=O)[C@H](Cc3ccccc3)N2C1=O | 6.01% (inactive)
26 | NC(=O)CI | 2.32% (inactive)
27 | CC(C)(C)c1cc(C=C(C#N)C#N)cc(C(C)(C)C)c1O | -2.52% (inactive)
28 | CN1CC[C@@]2(C)c3cc(OC(=O)Nc4ccccc4)ccc3N(C)[C@@H]12 | -0.485% (inactive)
29 | O=[N+]([O-])/C=C/c1ccc2c(c1)OCO2 | -0.718% (inactive)

Test system: not listed separately
Experiment: qHTS Validation Assay to Find Inhibitors of Chronic Active B-Cell Receptor Signaling (AID 485345; active = well fitted curve in the direction sought with a large enough effect in the main read-out, with a control signal flat, not every such curve was filed as active;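 note: 0% = untreated basal cells and 100% = 10 µM MG-132 proteasome inhibitor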)
Conditions: ABC-DLBCL cells, chronic BCR signaling reporter, CBG luciferase; series mostly up to 46.1 µM; activity change: at the top concentration
In short: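 TMD8 ABC-DLBCL cells with dox-inducible green luciferase–IκBα fusion and red native luciferase; compounds 46 uM–3 nM, 4 h at 37C with doxycycline in 0.5% FBS IMDM. Green/red ratio normalized to basal and 10 uM MG-132.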

Row | SMILES | activity change
30 | CCN(CCCl)Cc1ccccc1Br | 0.618% (inactive)
31 | C=CCN1C[C@@H](C)N([C@H](c2ccc(C(=O)N(CC)CC)cc2)c2cccc(OC)c2)C[C@@H]1C | -3.73% (inactive)
32 | N#CCCN | -5.73% (inactive)
33 | N#C/C(=C/c1ccc(O)c(O)c1)C(N)=S | -4.61% (inactive)
34 | N=C(N)c1ccc(CS(=O)(=O)F)cc1 | 0.128% (inactive)
35 | CC(=O)c1c(O)c(C)c(O)c(Cc2c(O)c3c(c(C(=O)/C=C/c4ccccc4)c2O)OC(C)(C)C=C3)c1O | -12.1% (inactive)
36 | CC(N)c1cccc(Cl)c1Cl (centres undefined) | -9.41% (inactive)
37 | CCN1C[C@@]2(COC)C3[C@@H](OC)C4[C@@H]1C3([C@@H]1C[C@]3(O)[C@H](OC(=O)c5ccccc5)[C@@H]1[C@]4(OC(C)=O)[C@@H](O)[C@@H]3OC)[C@H](OC)C[C@H]2O | -3.78% (inactive)
38 | C[N+]1(C)CCc2cc3c(cc2[C@H]1[C@@H]1OC(=O)c2c1ccc1c2OCO1)OCO3 | -0.605% (inactive)
39 | CN1CCc2cc(O)cc3c2[C@H]1Cc1ccc(O)c(O)c1-3 | -8.32% (inactive)
40 | C=CCN1CC[C@]23c4c5ccc(O)c4O[C@@H]2/C(=N/N=C2\CC[C@@]4(O)C6Cc7ccc(O)c8c7[C@@]4(CCN6CC=C)[C@@H]2O8)CC[C@@]3(O)C1C5 | -15.5% (inactive)
41 | CCCN1CCC[C@@H](c2cccc(O)c2)C1 | -1.27% (inactive)
42 | CCCC[N+]1(C)C2CC(OC(=O)[C@H](CO)c3ccccc3)CC1C1OC12 (some centres undefined) | -2.25% (inactive)
43 | CC(=O)OCC1=C(C(=O)O)N2C(=O)[C@@H](NC(=O)CCC[C@@H](N)C(=O)O)[C@H]2SC1 | -0.134% (inactive)
44 | C[N+]1(C)C2CCC1CC(OC(=O)c1c[nH]c3ccccc13)C2 (centres undefined) | 2.76% (inactive)
45 | Cc1cc([C@@H]2CCCN2C)on1 | -5.57% (inactive)
46 | NC(Cc1cc(O)c(O)cc1O)C(=O)O (centres undefined) | -4.49% (inactive)
47 | C[C@H](N)Cc1cccc(C(F)(F)F)c1 | -4.6% (inactive)
48 | CC(C)(O)[C@@H]1C2OC(=O)[C@@H]1[C@]1(O)C[C@H]3O[C@]34C(=O)O[C@H]2[C@]14C (tested in a mixture with another compound) | -5.72% (inactive)
49 | CC(C)[C@@]1(NC(=O)[C@@H]2C[C@@H]3c4cccc5[nH]cc(c45)C[C@H]3N(C)C2)O[C@@]2(O)[C@@H]3CCCN3C(=O)[C@H](Cc3ccccc3)N2C1=O | -14.4% (inactive)
50 | NC(=O)CI | -0.335% (inactive)
51 | CCS(=O)(=O)Nc1cccc(C(=C2CCCCC2)c2cnc[nH]2)c1 | -12.6% (inactive)
52 | C=CCN(C1=NCCN1)c1c(Cl)cccc1Cl | 0.0334% (inactive)
53 | CCCCCCC(C)(C)c1ccc([C@@H]2C[C@H](O)CC[C@H]2CCCO)c(O)c1 | 4.35% (inactive)
54 | N[C@@H](Cn1ccc(=O)[nH]c1=O)C(=O)O | -0.469% (inactive)

Reference: PubChem BioAssay (NCATS)
